The panel holds about 79,000 compounds, 15% with a hit somewhere; the sample as a whole holds those more often. Calls of active or inactive are those of the source. Rule as the data show it: active = growth inhibition above about 70%; inactive = the rest.
What was measured:
[1] = NCI Yeast Anticancer Drug Screen. Data for the wt1 strain (AID 149);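 also: 0% = growth of vehicle-treated wt1 cultures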; conditions: S. cerevisiae wt1 strain (SPY 50644) growth inhibition, active compounds read high
In short: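 Vehicle-normalised growth inhibition; strain wt1; compound exposure.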

[2] = NCI Yeast Anticancer Drug Screen. Data for the mgt1 strain (AID 153); conditions: S. cerevisiae mgt1 mutant growth inhibition, active compounds read high
In short: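 After exposure of the mgt1 yeast mutant to compound, growth was measured and reported as inhibition compared with vehicle controls.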

[3] = NCI Yeast Anticancer Drug Screen. Data for the rad50 strain (AID 155);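 also: 0% = growth of vehicle-only cultures of the same strain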; conditions: S. cerevisiae rad50 strain growth inhibition, active compounds read high
In short: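 A DNA repair-deficient yeast mutant serves as the test organism; compound-induced growth inhibition is calculated against vehicle-treated cells.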

[4] = NCI Yeast Anticancer Drug Screen. Data for the mec2-1 strain (AID 157); conditions: S. cerevisiae mec2-1 strain, active compounds read high
In short: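 Test agents were screened against the mec2-1 yeast strain, with defined DNA repair or cell cycle alteration. Growth was scored as inhibition against vehicle-only controls.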

[5] = NCI Yeast Anticancer Drug Screen. Data for the rad14 strain (AID 159);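 also: 0% = growth of vehicle-treated control cultures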; conditions: S. cerevisiae rad14 strain growth inhibition, active compounds read high
In short: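 Vehicle-treated cultures served as the baseline for growth inhibition of a DNA repair-mutant yeast strain exposed to each compound.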

[6] = NCI Yeast Anticancer Drug Screen. Data for the sgs1 mgt1 strain (AID 161);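 also: 0% = growth of cultures given vehicle only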; conditions: S. cerevisiae sgs1 mgt1 strain, active compounds read high
In short: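 Mutant yeast exposed to compound; growth scored against vehicle-only wells.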

[7] = NCI Yeast Anticancer Drug Screen. Data for the CLN2oe strain (AID 163);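 also: 0% = growth of vehicle-only control cultures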; conditions: S. cerevisiae CLN2oe strain, active compounds read high
In short: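 Here, growth inhibition in a cell-cycle-altered yeast strain after compound exposure was quantified against vehicle control growth.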

[8] = NCI Yeast Anticancer Drug Screen. Data for the cln2 rad14 strain (AID 165);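 also: 0% = growth equal to vehicle treated cultures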; conditions: S. cerevisiae cln2 rad14 strain, active compounds read high
In short: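 Growth of compound-exposed yeast (cln2 rad14 genotype) measured and expressed as inhibition relative to vehicle.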

[9] = NCI Yeast Anticancer Drug Screen. Data for the bub3 strain (AID 167); conditions: S. cerevisiae bub3 mutant strain, active compounds read high
In short: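 Inhibition values come from growth of compound-treated mutant yeast normalised to vehicle-treated controls.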

[10] = NCI Yeast Anticancer Drug Screen. Data for the wt2 strain (AID 169);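 also: 0% = growth of vehicle-treated yeast cultures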; conditions: S. cerevisiae wt2 strain growth inhibition, active compounds read high
In short: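 Genetically defined yeast strains from a DNA-repair/cell-cycle panel were used. Compound-exposed yeast growth was measured, and the inhibition was calculated relative to vehicle treatment.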

[11] = NCI Yeast Anticancer Drug Screen. Data for the mlh1 strain (AID 171);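 also: 0% = growth of vehicle-treated control cultures of the same strain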; conditions: S. cerevisiae mlh1 strain growth inhibition, active compounds read high
In short: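 Here the genetically defined yeast mutant is grown with each compound, and the extent to which its growth falls below that of vehicle-exposed cells is reported.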

[12] = NCI Yeast Anticancer Drug Screen. Data for the sgs1 strain (AID 173);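 also: 0% = growth of vehicle-only control cultures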; conditions: S. cerevisiae sgs1 mutant, active compounds read high
In short: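 Relative growth inhibition, referenced to vehicle, was determined in a yeast strain with a defined alteration affecting DNA damage repair or cell cycle control after compound exposure.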

[13] = NCI Yeast Anticancer Drug Screen. Data for the mlh1 rad18 strain (AID 175); conditions: S. cerevisiae mlh1 rad18 strain growth inhibition, active compounds read high
In short: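 In this whole-cell yeast screen, a strain with altered DNA damage repair is challenged with compound, and its growth is measured against matched vehicle-treated controls.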

[14] = NCI Yeast Anticancer Drug Screen. Data for the rad18 strain (AID 177); conditions: S. cerevisiae rad18 mutant growth inhibition, active compounds read high
In short: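 Screen uses a yeast strain with a defined lesion in DNA damage repair; compound effect is read as loss of growth compared to untreated vehicle cultures.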

[15] = at 5.0 µM (retest, dose inferred, filed as 0.5)
[16] = at 50.0 µM (retest, dose inferred, filed as 5.0)

Measured: growth inhibition

O=C1OC(/C=C/c2ccccc2)Sc2ccccc21 (stereo not drawn)
active: [9]; at 50.0 µM 89.3%
inactive: [1]; at 1.2 µM -3% | [1]; at 3.7 µM 0% | [1]; at 11.0 µM 1% | [1]; at 33.0 µM 2% | [1]; at 100.0 µM 8% | [2]; at 1.2 µM -1% | [2]; at 3.7 µM 2% | [2]; at 11.0 µM 4% | [2]; at 33.0 µM 10% | [2]; at 100.0 µM 44% | [3]; at 1.2 µM 3% | [3]; at 3.7 µM 4% | [3]; [15] -16% | [3]; at 11.0 µM 10% | [3]; at 33.0 µM 14% | [3]; [16] 1% | [3]; at 50.0 µM -0.5% | [3]; at 100.0 µM 27% | [4]; at 1.2 µM -3% | [4]; at 3.7 µM -3% | [4]; [15] 10% | [4]; at 11.0 µM 0% | [4]; at 33.0 µM 10% | [4]; [16] 8% | [4]; at 50.0 µM 29.8% | [4]; at 100.0 µM 24% | [5]; at 1.2 µM 1% | [5]; at 3.7 µM 0% | [5]; at 11.0 µM 4% | [5]; at 33.0 µM 12% | [5]; at 100.0 µM 23% | [6]; [15] 3% | [6]; [16] 7% | [6]; at 50.0 µM 30.9% | [7]; at 1.2 µM 0% | [7]; at 3.7 µM 2% | [7]; at 11.0 µM -1% | [7]; at 33.0 µM 3% | [7]; at 100.0 µM 17% | [8]; [15] -34% | [8]; [16] -47% | [8]; at 50.0 µM -26.9% | [9]; at 1.2 µM 5% | [9]; at 3.7 µM 11% | [9]; [15] 7% | [9]; at 11.0 µM 33% | [9]; at 33.0 µM 46% | [9]; [16] 50% | [9]; at 100.0 µM 62% | [10]; at 1.2 µM -2% | [10]; at 3.7 µM -8% | [10]; at 11.0 µM -2% | [10]; at 33.0 µM 1% | [10]; at 100.0 µM 10% | [11]; at 1.2 µM 1% | [11]; at 3.7 µM 3% | [11]; at 11.0 µM 7% | [11]; at 33.0 µM 12% | [11]; at 100.0 µM 26% | [12]; at 1.2 µM 0% | [12]; at 3.7 µM 2% | [12]; at 11.0 µM 6% | [12]; at 33.0 µM 12% | [12]; at 100.0 µM 25% | [13]; [15] 11% | [13]; [16] 27% | [13]; at 50.0 µM 32.9% | [14]; at 1.2 µM 1% | [14]; at 3.7 µM 4% | [14]; at 11.0 µM 7% | [14]; at 33.0 µM 19% | [14]; at 100.0 µM 43%

— PubChem BioAssay (NCI)
